Hits are enriched below; roughly 10% of the tested compounds scored in any of these assays.
GPT2 inhibitor: inhibitors of human GPT2 alanine aminotransferase; actives 0.25% (n = 100,000); Recombinant GPT2, coupled pyruvate oxidase/HRP Amplex Red fluorescence; Potency, µM (highest dose often 57.7 µM), hits mostly inhibitors; further: nearly all actives have a fitted effect of over 60% in size
Target sequence (Q8TD30 whole entry, looked up): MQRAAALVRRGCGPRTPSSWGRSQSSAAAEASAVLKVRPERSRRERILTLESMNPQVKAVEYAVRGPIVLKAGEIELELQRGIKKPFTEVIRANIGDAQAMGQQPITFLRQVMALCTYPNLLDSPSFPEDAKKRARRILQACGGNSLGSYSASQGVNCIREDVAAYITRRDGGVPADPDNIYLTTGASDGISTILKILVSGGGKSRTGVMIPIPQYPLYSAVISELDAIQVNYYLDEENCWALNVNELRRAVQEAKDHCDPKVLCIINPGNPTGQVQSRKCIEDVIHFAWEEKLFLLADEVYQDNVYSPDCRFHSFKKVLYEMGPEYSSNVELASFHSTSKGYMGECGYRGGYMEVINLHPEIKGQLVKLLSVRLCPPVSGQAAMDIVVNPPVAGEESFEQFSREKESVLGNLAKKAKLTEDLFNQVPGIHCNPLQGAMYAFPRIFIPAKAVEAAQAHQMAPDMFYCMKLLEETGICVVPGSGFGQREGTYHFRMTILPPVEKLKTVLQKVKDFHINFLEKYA
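Inhibition is scored from Amplex Red fluorescence generated when pyruvate oxidase and HRP act on pyruvate released by GPT2. Reactions contain 10ng/uL enzyme, 250uM a-KG and 2mM L-alanine and run 30 min at room temperature.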
NPR1 antag: blocks ANP-stimulated signaling of human Npr1 receptor; actives 1.6% (n = 76,000); HEK293 hNpr1 GloSensor cGMP, ANP-stimulated luminescence; P16066; AID 1347048; Potency, µM (titrated, usually from 46.3 µM), most hits filed as inhibitors; calls by dose curve; further: nearly all actives have a fitted effect of over 60% in size
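HEK293 cells stably expressing human Npr1 and cGMP GloSensor pGS-40F, loaded 2 h with 2% GloSensor reagent, given compound 30 min at room temperature. Luminescence read before and 20 min after 0.1 nM hNppA.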
FLuc inh: blocks purified firefly luciferase enzyme activity; P08659; purified P. pyralis luciferase, luminescence, biochemical; Potency, µM (top dose mostly 115 µM), actives largely listed as inhibitors; actives 2.5% (n = 76,000); AID 1347043; further: nearly all actives have a fitted effect of over 65% in size
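Purified P. pyralis luciferase (10nM final) in 50mM Tris acetate pH 7.5, 10mM Mg acetate, 0.01% Tween-20, 0.05% BSA with 10uM D-luciferin and 10uM ATP. Compounds titrated qHTS. Luminescence imaged on CCD.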
HEK cytotox: HEK 293 cell cytotoxicity; actives 6.6% (n = 94,000); Potency, µM (highest dose often 115 µM), usual class: inhibitors; HEK 293 viability, ATP luminescence (CellTiter-Glo), 48-72 h; AID 1345083; further: nearly all actives have a fitted effect of over 60% in size
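Read-out: CellTiter-Glo ATP luminescence. Cells: HEK 293, 250 cells/well. Exposure: 48 or 72 hr, 37 degree Celsius.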
NIH3T3 tox: cytotoxic compounds in NIH 3T3 cells; NIH 3T3 viability, CellTiter-Glo ATP luminescence, 48-72 h; actives 4.3% (n = 94,000); Potency, µM (top dose mostly 96.7 µM), hits mostly inhibitors; AID 1345082; further: nearly all actives have a fitted effect of over 55% in size
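Mouse fibroblast NIH 3T3 cells, 400 per well, received compound via pintool and were incubated for 48 or 72 hr prior to CellTiter-Glo ATP luminescence measurement.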
NPR1 antag cnf: hNpr1 antagonism, confirmation assay; shares compounds with NPR1 antag; HEK293 hNpr1 cGMP GloSensor luminescence, ANP-stimulated; Potency, µM (highest dose often 57.6 µM), usual class: inhibitors; actives 76% (n = 1,400); calls by dose curve; further: nearly all actives have a fitted effect of over 70% in size
NPR2 antag: antagonizes human Npr2, subtype selectivity check. HEK293 hNpr2 GloSensor cGMP luminescence, CNP-stimulated. actives 67% (n = 1,400). Potency, µM (doses to about 57.6 µM), usual class: inhibitors. shares compounds with NPR1 antag; calls by dose curve; further: nearly all actives have a fitted effect of over 70% in size
FLuc counter: FLuc enzyme inhibition, Npr1 counter-screen | shares compounds with NPR1 antag | purified FLuc enzyme, luminescence, Km substrate | Potency, µM (series often up to 57.6 µM), actives largely listed as inhibitors | actives 0.7% (n = 1,400) | AID 1347047
GloSensor ctrl: control cell line activity, Npr1 antagonist counter-screen; actives 69% (n = 1,400); HEK293 GloSensor cGMP, SNP-stimulated, luminescence; Potency, µM (doses to about 57.6 µM), most hits filed as inhibitors; shares compounds with NPR1 antag; calls by dose curve; further: nearly all actives have a fitted effect of over 70% in size
A number is an active result; - = inactive; ? = inconclusive; . = no result given; [ ] = dose if it differs, or a comment. Unless noted, the call rests on the fitted dose curve; in most records, active means well fitted curve in the direction sought with a large enough effect; inconclusive means small, poorly fitted or top-dose-only effect, or another doubt; inactive means no such curve, though single readings can be large; an effect the other way counts as inactive or inconclusive.

SMILES	GPT2 inhibitor	NPR1 antag	FLuc inh	HEK cytotox	NIH3T3 tox	NPR1 antag cnf	NPR2 antag	FLuc counter	GloSensor ctrl
COc1ccc(Nc2ccnc(N3CCN(C(=O)c4ccccc4OC)CC3)n2)cc1	-	.	.	?	?	.	.	.	.
CN(c1cc(=O)c2ccnc(Nc3ccn(C)n3)c2o1)C1CCOCC1	-	-	-	-	?	.	.	.	.
O=C(c1ccccc1)N1CC2(CCCN2CC2CC2)Cc2ccccc21 (stereo unspecified)	-	.	.	?	-	.	.	.	.
COC1CN(C2CCN(C(=O)c3ccncc3)CC2)C12CCOCC2 (stereo unspecified)	-	.	.	-	-	.	.	.	.
Cc1ccc(CNC(=O)C2CCN(C(=O)c3nnn4c3COC(c3ccc(C)cc3)C4)CC2)cc1 (stereo unspecified)	-	-	-	-	-	.	.	.	.
COc1ccc(-c2cc(-c3cccc(NC(C)=O)c3)cn3cncc23)cc1	-	-	?	?	?	.	.	.	.
CNC(=O)C1CCCN1C(=O)c1cccc(-c2ccccn2)c1 (stereo unspecified)	-	.	.	-	-	.	.	.	.
CC(=O)N1CCC(c2nnc3n2C(C(=O)NC2CCCCCC2)CC3)CC1 (stereo unspecified)	-	.	.	-	-	.	.	.	.
Cc1cc(C)cc(-c2ccc(CN3CCCC(NC(=O)c4ccc(Cl)nc4)C3)cc2)c1 (stereo unspecified)	-	.	.	?	-	.	.	.	.
Cc1noc(C)c1-c1ccc2c(n1)CN(Cc1ccc(C(F)(F)F)cc1)C(=O)CO2	-	-	-	?	?	.	.	.	.
Cn1ncc2c(C(=O)NCc3ccc(C(F)(F)F)cc3)cc(-c3ccc(C(F)(F)F)cc3)nc21	.	.	.	-	-	.	.	.	.
CC(C)c1nc(N(C)Cc2cc(-c3cccnc3)no2)c2cnn(C)c2n1	-	-	-	?	?	.	.	.	.
CCOCC(=O)N1CCN(c2nnnn2-c2ccccc2)CC(O)C1 (stereo unspecified)	-	-	-	-	-	.	.	.	.
O=C(NCCc1c[nH]c2ccccc12)[C@@H]1C[C@H]2C(=O)NCCCCCCN(C(=O)C3CC3)[C@H]2C1	-	-	-	?	?	.	.	.	.
COC(=O)N1CCC(C(=O)N2CCC(N3Cc4ccccc4C3=O)CC2)CC1	-	.	.	-	-	.	.	.	.
Cn1ccc2c(C(=O)NCc3cccnc3)nc(Nc3ccccc3)cc21	-	?	-	63µM	?	35µM	35µM	-	31µM
Cc1ccc(NC(=O)C2CCN(c3cc(C(F)(F)F)ncn3)CC2)cc1	-	8.9µM	-	?	?	14µM	15µM	-	12µM
O=C(Cc1c[nH]c2ncc(-c3ccccc3)cc12)Nc1ccc(Cl)cc1	-	?	-	?	?	.	.	.	.
COc1ccc(C2Cn3nnc(C(=O)N4CCN(C(=O)c5ccc(F)cc5Cl)CC4)c3CO2)cc1 (stereo unspecified)	-	11.2µM	-	?	-	21.7µM	21.7µM	-	19.3µM
O=C(NCCc1ccc(Cl)cc1)c1ccc2oc(-c3ccncc3)nc2c1	-	.	.	-	-	.	.	.	.
Cc1ccccc1-c1cnc2[nH]cc(CC(=O)NC(C)C)c2c1	-	28µM	-	?	?	31µM	31µM	-	35µM
C=CCN1C[C@H]2COc3cc(OC)ccc3[C@H]2N(C(=O)c2ccc(F)cc2)CCC1=O	.	.	.	-	?	.	.	.	.
Cc1cc(=O)n(CC(=O)NCCCc2ccccc2)c(N2CCc3ccccc3C2)n1	?	?	-	44.7µM	?	?	?	-	-
COc1ccccc1CN1C[C@@H]2C(=O)N(Cc3ccc4c(c3)OCO4)C(=O)[C@@H]2C1	-	-	-	-	-	.	.	.	.
Cc1cc(=O)n(CC(=O)Nc2cccc(C(F)(F)F)c2)c(N2CCC(C)CC2)n1	-	10µM	-	35µM	22µM	12µM	14µM	-	11µM
SMILES	GPT2 inhibitor	NPR1 antag	FLuc inh	HEK cytotox	NIH3T3 tox	NPR1 antag cnf	NPR2 antag	FLuc counter	GloSensor ctrl
O=C(NC1CCCC1)N1CCC2(CC1)CC(N(Cc1ccc(F)cc1)C1CC1)CCO2 (stereo unspecified)	-	-	-	?	?	.	.	.	.
O=C(NCc1ccc(F)cc1)C1CCN(c2cc(C(F)(F)F)ncn2)CC1	-	?	-	?	?	.	.	.	.
COCCNc1ncc(-c2cccc(C(C)=O)c2)c2c1OCC2	-	-	?	?	?	.	.	.	.
Cc1ccccc1-c1cnc2[nH]cc(CC(=O)Nc3cccnc3)c2c1	-	15.8µM	-	?	?	25µM	31.4µM	-	22.2µM
Cc1ccc(-c2[nH]ncc2CN2C[C@@H](CO)[C@H](c3ccccn3)C2)cc1	-	-	-	?	-	.	.	.	.
O=C([C@H]1CCCN1C(=O)Nc1ccccc1)N1CCCC(c2nc3ccncc3[nH]2)C1 (stereo partly specified)	-	.	.	-	-	.	.	.	.
CC(C)Cn1c(=O)c(C(=O)NCCCc2ccccc2)nc2cccnc21	-	.	.	?	?	.	.	.	.
Cc1cccc(NC(=O)Cn2c(N3CCC(C)CC3)nc(C)cc2=O)c1	-	?	-	?	?	.	.	.	.
O=C(Nc1ccc(Oc2ccccc2)cc1)O[C@@H]1CO[C@H]2[C@@H]1OC[C@@H]2NC(=S)Nc1cccc2ccccc12	-	10µM	-	?	?	5.44µM	6.85µM	-	6.11µM
CCOC(=O)C1CCN(C(=O)c2ccc3c(c2)N(CC)C2CCCCCN2C3=O)CC1 (stereo unspecified)	-	?	-	?	-	.	.	.	.
COc1cccc(NC(=O)c2ccc(-c3nnc4ccc(NC(=O)C5CCC5)cn34)cc2)c1	-	?	-	-	-	24µM	?	-	22µM
Cc1c(C(=O)N(C)Cc2cc(-c3cccnc3)no2)oc2c(F)cccc12	-	?	-	?	?	?	-	-	-
Cc1nn(Cc2ccccc2)c(C)c1[C@@H]1C=C[C@@H](NC(=O)c2ccc3c(c2)OCO3)C1	-	31.6µM	-	28.2µM	?	35.3µM	35.3µM	-	35.3µM
COc1ccc(CN(C)C(=O)c2ccc3oc(C)cc3c2)c2cccnc12	-	5.01µM	-	?	?	6.85µM	6.85µM	-	4.32µM
